# From the supplement of paper PMC3842684
# Tested on: P. falciparum NF54-pfs16-GFP early (I-III) stage gametocytes
# Assay: relative % inhibition of viable gametocyte number; higher = more gametocytocidal
# Details: 0.5 µM; stage: early (I-III) gametocyte; incubation 72 h
# In short: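 Early-stage (I/IIa, day 2) or late-stage (day 8) NF54 pfs16-GFP gametocytes were isolated by magnet and plated in 384-well poly-D-lysine imaging plates at 10% parasitaemia and 0.1% haematocrit, with compound in duplicate at 5 or 0.5 µM. After 72 h at 37°C under 5% CO2 and 5% O2, MitoTracker Red was added overnight. Confocal imaging scored elongated GFP objects whose MitoTracker signal passed a cut-off as viable gametocytes. Relative inhibition was normalised against vehicle and positive-control wells on the same plate.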
row,SMILES,relative % inhibition
1,Cc1cc(Nc2ccc(OCc3ccccc3)cc2)nc2cc(O)ccc12,12.6%
2,CCCCC(O)(c1ccc(Cl)cc1)C(CN1CCOCC1)c1ccc(Cl)cc1 (stereo not drawn),10.8%
3,Cc1sc(NC(=O)c2ccccc2)c(C(c2cccs2)N2CCN(c3ccccc3)CC2)c1C (stereo not drawn),17.7%
4,COc1ccc2c(c1)OC(O)(C(F)(F)C(F)(F)F)CC2=O (stereo not drawn),-12.9%
5,CCCN(CCC)CC(O)COc1ccccc1C(=O)Nc1ccccc1 (stereo not drawn),22.5%
6,CC1CC(C)CN(C(=O)c2ccc(Cl)cc2Cl)C1 (stereo not drawn),-0.883%
7,CCCOCc1cc(CN2CCN(c3cccc(Cl)c3)CC2)c(O)c2ncccc12,14%
8,CCOc1cccc2sc(N(Cc3cccnc3)C(=O)C3CCCCC3)nc12,16.6%
9,O=C(Nc1ccccc1O)c1ccc(Oc2cccc(C(=O)Nc3ccccc3O)c2)cc1,20.5%
10,COc1ccc(-c2nonc2NC(=O)c2cccc(C)c2)cc1OC,15.3%
11,Cc1ccc(S(=O)(=O)c2c(COC(=O)c3cccc(C)c3)c(-c3ccccc3)nn2C)cc1,-3.57%
12,COc1cccc(Nc2nc(NCCO)c3ccccc3n2)c1,0%
13,CCOc1ccccc1CN1CCc2nc3cc(C(C)(C)C)nn3c(O)c2C1,-6.1%
14,Oc1ccccc1CNCC12CC3CC(CC(C3)C1)C2,91.6%
15,COc1ccc(C2=C(c3ccc(OC)cc3)C3(c4ccccc4)C(=O)C2(c2ccccc2)C2C(=O)N(c4ccc(C)cc4)C(=O)C23)cc1 (stereo not drawn),60.3%
16,CCN(CC)CCNc1ccnc2cc3ccccc3cc12,99.4%
17,COc1ccc(-c2nc(N3CCN(C(=O)C4CCCCC4)CC3)c3c4c(sc3n2)CCCC4)cc1,-24.1%
18,Nc1nc(Nc2cccc(F)c2)nc2ccccc12,5.49%
19,O=C(Nc1ccc(-c2nc3ccccc3[nH]2)cc1)c1ccc(Cl)c(Cl)c1,14.9%
20,Cc1cc(C)cc(Nc2cc(C)nc3nc(C(F)(F)F)nn23)c1,-6.02%

# Same assay, conditions: 5 µM; stage: early (I-III) gametocyte; incubation 72 h
row,SMILES,relative % inhibition
1,c1ccc(Cn2c(N=Nc3c(Nc4ccccc4)ccc4ccccc34)nc3ccccc32)cc1,106%
2,COc1ccc(C(=O)C2CC2c2ccc(Cl)cc2)cc1 (stereo not drawn),79.1%
3,C=CCc1c(C)nc2ccccc2c1O,13.3%
4,CCc1ccc(CNCC(O)c2ccccc2)cc1 (stereo not drawn),44.3%
5,Cc1ccc(NC(=O)Nc2cccc(Cl)c2)cc1F,28.9%
6,O=C(NCC1Cc2cccc(-c3ccncc3)c2O1)c1csc2c1CCCC2 (stereo not drawn),6.48%
7,O=C(NCCCN1CCC(N2CCCCC2)CC1)C1=Cc2cc(Br)ccc2OC1,102%
8,COc1cc(SC)ccc1C(=O)N1CCCC(C)C1 (stereo not drawn),-6.96%
9,Cc1cccc(N2C(=O)C3C(C2=O)C2(c4ccccc4)C(=O)C3(c3ccccc3)C(c3ccc4c(c3)OCO4)=C2c2ccc3c(c2)OCO3)c1 (stereo not drawn),66.1%
10,Cn1c(=O)n(C)c2cc(CNCCNc3ccnc4cc(Cl)ccc34)ccc21,29.6%
11,Cc1ccc(Cl)cc1N1CCN(CCCNC(=O)C2CCN(c3nc4ccccc4[nH]3)CC2)CC1,66%
12,COC(=O)c1ccc(Cl)c2c1C1C=CCC1C(c1cccc3ccccc13)N2 (stereo not drawn),8.02%
13,CCC(O)c1ccc(Br)cc1NC(=O)c1cccc(Cl)c1 (stereo not drawn),93.3%
14,CCOC(=O)c1cnc2c(C)cccc2c1Nc1ccc(C(C)=O)cc1,7.93%
15,O=C(NCc1ccco1)C1CCN(S(=O)(=O)c2ccc(Cl)cc2)CC1,3.24%
16,O=c1nc(C=Cc2ccc(Br)cc2)oc2ccccc12,-18.8%
17,COc1ccc(C(=O)C(CCC(CNC(C)(C)C)C(=O)c2ccc(OC)cc2)CNC(C)(C)C)cc1 (stereo not drawn),94%
18,CC1=C(CC(=O)c2cccc([N+](=O)[O-])c2)C(=O)c2ccccc2C1=O,60%
19,Cc1cc(Nc2ccc(OCc3ccccc3)cc2)nc2cc(O)ccc12,95.1%

row,SMILES,relative % inhibition
1,CCCCC(O)(c1ccc(Cl)cc1)C(CN1CCOCC1)c1ccc(Cl)cc1 (stereo not drawn),92.5%
2,Cc1sc(NC(=O)c2ccccc2)c(C(c2cccs2)N2CCN(c3ccccc3)CC2)c1C (stereo not drawn),12.8%
3,COc1ccc2c(c1)OC(O)(C(F)(F)C(F)(F)F)CC2=O (stereo not drawn),-4.42%
4,CCCN(CCC)CC(O)COc1ccccc1C(=O)Nc1ccccc1 (stereo not drawn),101%
5,CC1CC(C)CN(C(=O)c2ccc(Cl)cc2Cl)C1 (stereo not drawn),-4.96%
6,CCCOCc1cc(CN2CCN(c3cccc(Cl)c3)CC2)c(O)c2ncccc12,91.3%
7,CCOc1cccc2sc(N(Cc3cccnc3)C(=O)C3CCCCC3)nc12,53.7%
8,O=C(Nc1ccccc1O)c1ccc(Oc2cccc(C(=O)Nc3ccccc3O)c2)cc1,50.6%
9,COc1ccc(-c2nonc2NC(=O)c2cccc(C)c2)cc1OC,39.2%
10,Cc1ccc(S(=O)(=O)c2c(COC(=O)c3cccc(C)c3)c(-c3ccccc3)nn2C)cc1,37.5%
11,COc1cccc(Nc2nc(NCCO)c3ccccc3n2)c1,-12.9%
12,CCOc1ccccc1CN1CCc2nc3cc(C(C)(C)C)nn3c(O)c2C1,-4.88%
13,Oc1ccccc1CNCC12CC3CC(CC(C3)C1)C2,84.2%
14,COc1ccc(C2=C(c3ccc(OC)cc3)C3(c4ccccc4)C(=O)C2(c2ccccc2)C2C(=O)N(c4ccc(C)cc4)C(=O)C23)cc1 (stereo not drawn),84.7%
15,CCN(CC)CCNc1ccnc2cc3ccccc3cc12,100%
16,COc1ccc(-c2nc(N3CCN(C(=O)C4CCCCC4)CC3)c3c4c(sc3n2)CCCC4)cc1,55.7%
17,Nc1nc(Nc2cccc(F)c2)nc2ccccc12,-3.66%
18,O=C(Nc1ccc(-c2nc3ccccc3[nH]2)cc1)c1ccc(Cl)c(Cl)c1,-3.57%
19,Cc1cc(C)cc(Nc2cc(C)nc3nc(C(F)(F)F)nn23)c1,10%
